A short description of test [1]: NCI Yeast Anticancer Drug Screen. Data for the rad50 strain (AID 155).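 Note: 0% = growth of vehicle-only cultures of the same strain.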 The following applies: S. cerevisiae rad50 strain growth inhibition; at 50.0 µM; hits give high values. The procedure, abridged: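 A DNA repair-deficient yeast mutant serves as the test organism; compound-induced growth inhibition is calculated against vehicle-treated cells.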
The nature of test [2]: NCI Yeast Anticancer Drug Screen. Data for the mec2-1 strain (AID 157). Conditions: S. cerevisiae mec2-1 strain, at 50.0 µM, hits give high values. An outline of the steps:
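Growth inhibition is read against vehicle-treated controls after compound exposure of the mec2-1 yeast strain, which is defective in DNA damage repair or cell cycle control.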

Test [3] can be described thus: NCI Yeast Anticancer Drug Screen. Data for the sgs1 mgt1 strain (AID 161).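 Note: 0% = growth of cultures given vehicle only.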 The following applies: S. cerevisiae sgs1 mgt1 strain, at 50.0 µM, hits give high values. An outline of the steps: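 Yeast cells carrying a defined DNA-repair defect were exposed to test compounds. Growth inhibition was measured relative to vehicle-treated controls.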
Test [4] is described as follows: NCI Yeast Anticancer Drug Screen. Data for the cln2 rad14 strain (AID 165).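 Note: 0% = growth equal to vehicle treated cultures.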 The following applies: S. cerevisiae cln2 rad14 strain, at 50.0 µM, hits give high values. The procedure, abridged:
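Growth inhibition, relative to vehicle-treated controls, is the read-out. The test organism is a yeast strain with defined genetic alterations, cln2 rad14.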

A short description of test [5]: NCI Yeast Anticancer Drug Screen. Data for the bub3 strain (AID 167). The following applies: S. cerevisiae bub3 mutant strain, at 50.0 µM, hits give high values. An outline of the steps: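 Inhibition values come from growth of compound-treated mutant yeast normalised to vehicle-treated controls.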
Test [6] in a line: NCI Yeast Anticancer Drug Screen. Data for the mlh1 rad18 strain (AID 175). The following applies: S. cerevisiae mlh1 rad18 strain growth inhibition; at 50.0 µM; hits give high values. The procedure, abridged:
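Cells of a genetically altered yeast strain, deficient in DNA damage repair, were treated with compound. Their growth was then compared with that of vehicle-treated cultures to give inhibition.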

Compounds without any hit were thinned out: in the full panel of roughly 79,000, 15% have a hit. Unmarked numbers belong to inactive results. Activity calls are given as the source filed them. Cut-off read from the data, not from the text of the source: active = growth inhibition above about 70%; inactive = the rest.

Results on 21 compounds are retold here after PubChem BioAssay (NCI).

Take `C=CCC(c1ccccc1)(c1ccccc1)c1ccccc1`: the growth inhibition in test [1] was -3.35%; in test [2] it was 5.25%; in test [3], 3.65%; in test [4], 3.55%; in test [5], 7.25%; in test [6] it was 8.25%.

With `C/C=C(/C)C(=O)O[C@@H]1c2c(C)coc2C(=O)[C@@]2(OC(C)=O)CCC[C@@](C)(O)[C@@]12C`, the growth inhibition in test [1] was 26.8%; in test [2] it was 9.55%; in test [3], 24.3%; in test [4] it was 22.6%; in test [5] it was 39.4%; in test [6], 43.9%.

`N#CC(NCc1ccccc1)c1ccccc1` (stereo unspecified): the growth inhibition in test [1] is 67.7%; in test [2], 43%; in test [3] it was 14.3%; in test [4], -17.1%; in test [5], 22.2%; in test [6], 19.8%.

With `Cc1ccc(CNC(=O)NCCCCCCNC(=O)NCc2ccc(C)cc2)cc1`, the growth inhibition in test [1] was -29.4%; in test [2], -6.45%; in test [3], -9.95%; in test [4] it was -20.3%; in test [5], -2.95%; in test [6], -1.1%.

With `CC(C)(C)c1cc(C(c2ccc3c(c2)OCO3)N2CCOCC2)c(O)c(C(C)(C)C)c1` (stereo unspecified), the growth inhibition in test [1] is 12.3%; in test [2] it was -12.3%; in test [3], -2.05%; in test [4] it was 14.8%; in test [5], 13.1%; in test [6], 16.9%.

Regarding `COc1ccc(SC/C(=N\NOS(=O)(=O)c2ccc(C)cc2)c2ccccc2)cc1`, the growth inhibition in test [1] was 85.1% (active); in test [2], 34.1%; in test [3] it was 93.3% (active); in test [4], 61%; in test [5] it was 61%; in test [6], 87.7% (active).

In the case of `O=C(C(=Cc1ccc(F)cc1)C(=O)c1ccccc1)c1ccccc1`, the growth inhibition in test [1] is 1.75%; in test [2], 6.2%; in test [3], -12%; in test [4] it was 5.95%; in test [5], 3.35%; in test [6], 26.6%.

`COc1c2c(cc3c1C1(O)Cc4ccc5c(c4C[N+]1(C)CC3)OCO5)OCO2` (stereo unspecified): the growth inhibition is 10.8% in test [1]; 3.05% in test [2]; -5.3% in test [3]; -1.15% in test [4]; -4.25% in test [5]; -60.8% in test [6].

As for `C/C(=N\NC(N)=S)c1sc(-n2nc(-c3ccccc3)cc2-c2ccccc2)nc1C`, the growth inhibition in test [1] was 4.65%; in test [2] it was -18.2%; in test [3] it was 12.2%; in test [4] it was 0.25%; in test [5], 26.6%; in test [6], 15.7%.

Take `O=C(OC1(c2ccccc2)OC(=O)c2ccccc21)c1ccccc1C(=O)c1ccccc1` (stereo unspecified): the growth inhibition in test [1] is -6.65%; in test [2] it was 2.45%; in test [3] it was -12.1%; in test [4] it was 3.45%; in test [5] it was 3.4%; in test [6], -25.9%.

Consider `O=C(Nc1nncs1)c1cccs1`, for which the growth inhibition in test [1] was -13.8%; in test [2] it was -6.45%; in test [3] it was -5.6%; in test [4], 3.35%; in test [5], -11.2%; in test [6] it was -27.5%.

In the case of `CCCCc1c2c(nc3c1CCC/C3=C\c1ccccc1)C(=O)CCC2`, the growth inhibition in test [1] is 15.8%; in test [2], 9.1%; in test [3], 3.2%; in test [4] it was 12.2%; in test [5] it was 30.6%; in test [6] it was 18.1%.

For `Cc1cccc(NC(=S)N(CCC#N)C2CCCCC2)c1`, the growth inhibition in test [1] is 1.6%; in test [2] it was -2.85%; in test [3] it was 14.8%; in test [4], 7%; in test [5], 18.6%; in test [6], 9.85%.

As to `CC(C)(C)C(=O)OCN1CCOCC1`, the growth inhibition in test [1] is -10.6%; in test [2] it was 10.9%; in test [3] it was 0.65%; in test [4], -47.8%; in test [5], -9.15%; in test [6], -10.2%.

For the compound `COc1ccc(CSC(=S)Nc2cc(C)c(C)cc2Br)cc1`, the growth inhibition is 96.3% (active) in test [1]; 97.5% (active) in test [2]; 97.7% (active) in test [3]; 97.6% (active) in test [4]; 96.8% (active) in test [5]; 96.8% (active) in test [6].

On to `C(CN1CCC2CCC(C2)C1)=C(c1ccccc1)c1ccccc1` (stereo unspecified), for which the growth inhibition was 3.75% in test [1]; -1.3% in test [2]; 15.3% in test [3]; -17.9% in test [4]; 26.1% in test [5]; 4.35% in test [6].

Turning to `COc1ccccc1NCS(=O)(=O)O`, the growth inhibition in test [1] is -7.2%; in test [2] it was -2.5%; in test [3], -5.95%; in test [4], -60.2%; in test [5], 11.2%; in test [6], -8.1%.

As to `Nc1ccccc1C(=O)CCc1c[nH]c2ccccc12`, the growth inhibition in test [1] is 5.05%; in test [2], 9.05%; in test [3] it was 7.6%; in test [4] it was -42.4%; in test [5] it was -12.1%; in test [6], 12.3%.

As to `CC(=NCCN(CCN=C(C)c1c(O)cc(C)oc1=O)CCN=C(C)c1c(O)cc(C)oc1=O)c1c(O)cc(C)oc1=O`, the growth inhibition in test [1] is 22.4%; in test [2], -4.3%; in test [3], 1.8%; in test [4], 11.4%; in test [5], 6.3%; in test [6], 21.8%.

As for `CC(=O)OCCOCNC(=S)NCc1ccco1`, the growth inhibition is 11.2% in test [1]; -7.25% in test [2]; -40% in test [3]; 9.3% in test [4]; 5.85% in test [5]; -10.3% in test [6].

Take `CCCCCCC(/C=N/Nc1ccccn1)=C\c1ccccc1`: the growth inhibition is -5.05% in test [1]; -0.95% in test [2]; 2.55% in test [3]; -7.6% in test [4]; -4.1% in test [5]; -21.9% in test [6].
